In the library only some 21% were active in any assay of this set; here they are far more common.
Pf growth 48h – inhibits P. falciparum growth in the first generation, 48 h | AID 504832 | P. falciparum luciferase growth in erythrocytes, 48 h | actives 5.9% (n = 310,000) | Potency, µM (highest dose often 28.7 µM), without a hit: top-dose activity change, negative = inhibition, hits mostly inhibitors; further: potency means the concentration at half of the fitted maximal effect; on the % scale 0 is the no-effect control and ±100 the full control effect
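Read-out is firefly luciferase luminescence from an integrated reporter in P. falciparum, so falling signal marks reduced parasite growth. Infected erythrocytes were at 2% hematocrit and 0.1% parasitemia (final) in Albumax-supplemented RPMI 1640.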
Cycloheximide cs – affects cycloheximide protein synthesis inhibition readout, counter-screen. max response, %. AID 2314. cell reporter, cycloheximide protein synthesis inhibition counterscreen. actives 12% (n = 300,000); in the data active means max response mostly above about 13%, no sharp cut-off; inactive means mostly below about 14%; further: read at 38.3 µM for the half of the compounds with a filed dose; 0% is about no effect
NS1 inh – inhibitors of influenza NS1 protein function; Potency, µM (doses to about 46.1 µM), inactives show at the highest dose activity, positive = more growth; actives 0.4% (n = 270,000); AID 2326; calls by dose curve; further: potency means the concentration at half of the fitted maximal effect; actives are rising curves; nearly all actives have a fitted effect of over 50% in size
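Recovery from NS1-induced slow growth read by OD600 in budding yeast switched to galactose assay medium (pH 6.0, -URA) at 1:100 dilution. Compound 23 nl per well; the matching strain lacking NS1 serves as control.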
SARS PLP yeast – SARS-CoV PLP inhibition in yeast; S. cerevisiae expressing SARS-CoV PLpro, growth rescue; Potency, µM (series often up to 32.9 µM), without a hit: top-dose activity, positive = growth rescue, hits mostly activators; actives 0.19% (n = 330,000); AID 485353; calls by dose curve; further: potency means the concentration at half of the fitted maximal effect; 0% is about no effect; nearly all actives have a fitted effect of over 55% in size
Shiga inhibitor – inhibitors of Shiga toxin in Vero cells | Vero cells, Shiga toxin protein synthesis inhibition reporter | inhibition, % at 38.7 µM | actives 9.2% (n = 290,000) | AID 2315; in the data active means inhibition mostly above about 28%, no sharp cut-off; inactive means mostly below about 43%; further: 0% is about no effect
Pf growth 96h – P. falciparum growth inhibition at 96 hours; P. falciparum luciferase reporter growth, 96 h; Potency, µM (highest dose often 28.7 µM), for the others: at the top dose activity change, negative = inhibition, usual class: inhibitors; actives 6.9% (n = 320,000); further: potency means the concentration at half of the fitted maximal effect; on the % scale 0 is the no-effect control and ±100 the full control effect
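Two parasite generations (96 h, 37 C, 5% CO2) of compound exposure in infected erythrocytes (0.05% parasitemia, 2% hematocrit). Luciferase-reporter P. falciparum; decreased luminescence indicates inhibited growth, aimed at apicoplast-acting delayed death.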
Numbers without * were called inactive; i = inactive; ? = inconclusive; · = no result shown. Unless noted, the call rests on the fitted dose curve; in most records, active means well fitted inhibition curve with a large enough effect; inconclusive means small, poorly fitted or top-dose-only effect, or another doubt; inactive means no such curve, though single readings can be large or run the other way.

SMILES	Pf growth 48h	Cycloheximide cs	NS1 inh	SARS PLP yeast	Shiga inhibitor	Pf growth 96h
Cn1c(CCNC(=O)c2ccco2)nc2cc(NS(=O)(=O)c3ccc(Cl)cc3)ccc21	?	-4	-47%	1%	27	9.3µM*
O=c1cc(CN2CCN(C/C=C/c3ccccc3)CC2)c2cc(O)ccc2o1	3.3µM*	-2	-9%	-4%	-11	2.9µM*
COc1ccc(CSc2ccc(-c3nc4ccccn4c3NCc3ccccc3)cc2OC)cc1	10µM*	·	·	0%	·	?
COc1cc(/C=C/C(=O)NC(=O)c2ccccc2O)ccc1O	?	-2	-5%	1%	-22	-7%
CC1CC1C(=O)Nc1nc2ccc(S(C)(=O)=O)cc2s1 (stereo not given)	23%	28*	-9%	-3%	59*	-11%
CCc1ccccc1NC(=O)C1COc2ccccc2O1 (stereo not given)	?	7	1%	3%	·	2.9µM*
N#Cc1cccc(NC(=O)CN2C(=O)NC(Cc3ccccc3)C2=O)c1 (stereo not given)	39%	-3	4%	1%	-7	57%
COc1ccc(NC(=O)C2CC(=O)N/C(=N/NC(=O)c3ccc(Cl)cc3)S2)cc1 (stereo not given)	17%	1	-2%	2%	8	?
CC(C)Oc1ccc(C(=O)Nc2cccc3cccnc23)cc1	22%	27*	-2%	-5%	59*	-9%
CCN(CC)c1ccc(NC(=O)c2cncc(Br)c2)cc1	-10%	43*	-9%	2%	60*	5%
Cc1ccc(-n2c(SCC(=O)N3CCOCC3)nnc2-c2ccncc2)cc1C	-4%	-5	-68%	6%	-2	36%
COC(=O)c1ccc(CN2CCCC(CO)(Cc3ccccc3F)C2)cc1 (stereo not given)	13%	-4	9%	1%	-6	?
COc1ccccc1NCC(O)COc1ccc(C(C)(C)C)cc1 (stereo not given)	-9%	-2	5%	-2%	18	17%
CN(Cc1ccc(F)cc1)C(=O)C(Cc1ccccc1)NC(=O)c1ccccc1 (stereo not given)	?	·	·	·	·	13%
COc1ccc(/C(N)=N/OC(=O)c2ccc3c(c2)OCO3)cc1OC	?	12	-6%	-10%	-5	?
Cc1cc(C(=O)O)ccc1N=Cc1c(O)ccc2ccccc12	49%	10*	14%	-6%	25	12µM*
CCCc1nc2ccc(NC(C)=O)cc2c(=O)n1Cc1ccc(Cl)cc1	129%	43*	·	-2%	90*	36%
COc1ccc(NC(=O)c2sc3ncn(CC(=O)N4CCCCC4)c(=O)c3c2C)cc1OC	-24%	-2	-4%	-4%	-8	?
COc1ccc(CCC(=O)Nc2nc3ccccc3[nH]2)cc1	·	19*	-3%	-4%	42	130%
COC(=O)C1=CNC=C(C(=O)OC)C1c1cccc(OC)c1	?	-2	9%	3%	-10	30%
CCCn1c(C)cc(C(=O)COC(=O)c2ccc(Cl)c(S(=O)(=O)N3CCCC3)c2)c1C	-17%	31*	6%	4%	142*	?
Cc1ccccc1/C=C/C1=NCCN1	?	·	-7%	·	·	3%
O=C(CCCc1c[nH]c2ccccc12)NCc1ccccc1C(F)(F)F	-1%	-2	-8%	0%	-6	49%
COc1ccc(/C=N/NC(=O)c2ccc(CN3c4cccc5cccc(c45)S3(=O)=O)cc2)cc1	?	1	?	3%	10	?
COc1ccccc1CNC(=O)c1c(-c2ccccc2)nn(-c2ccccc2)c1C	·	-1	-4%	3%	-14	9.3µM*
CCOC(=O)c1sc2nccc(N(C)C)c2c1N=CNOCc1c(F)cccc1Cl	·	25*	-1%	-13%	35	?
CCC(NC(=O)COC(=O)C1CC2CCCC(C1)C2=O)c1ccc(Br)cc1 (stereo not given)	0%	·	·	-5%	·	17%
Cc1ccc2c(n1)CC(C)(C)CC2=O	3%	-4	-7%	3%	-14	38%
O=C1CCc2cc(S(=O)(=O)N3CCC(C(=O)NCCC4=CCCCC4)CC3)ccc2N1	·	-3	-5%	-5%	1	0.83µM*
